# TWEAK Fn14 block – inhibitors of TWEAK-Fn14 interaction signaling; 360,000 compounds, 2% hits; TWEAK-stimulated Fn14 reporter cells, luciferase luminescence, 8 h; inhibition, % at 10 µM; in the data active = inhibition above about 50%
# TROY signal inh – inhibitors of TROY-dependent NF-kB signaling; Q293 LMP1-TROYcd NF-kB luciferase reporter, 4 h; inhibition, % at 10 µM; 360,000 compounds, 0.98% hits; AID 1347056;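 active = compounds whose plate-normalised and pattern-corrected inhibition of the luciferase reporter signal at the single screening dose is 50% or more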
# CF NFkB block – inhibitors of cystic fibrosis induced NF-kB. KKLEB NF-kB-GFP reporter, PAF-induced, GFP fluorescence overnight. inhibition, % at 5 µM. 360,000 compounds, 0.86% hits;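 active = at least 50% inhibition at 5 µM, scaled per plate between neutral and stimulator controls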;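 note: PAF is a Pseudomonas aeruginosa culture filtrate used as stimulus; plate controls were PAF-stimulated DMSO wells for no effect and unstimulated DMSO wells for full effect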
# LGR2 inh – inhibitors of bursicon-induced Drosophila LGR2 receptor cAMP signaling; inhibition, % at 9.99 µM; HEK293 LGR2, CRE-luciferase, bursicon-stimulated, 4 h; 380,000 compounds, 0.35% hits;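 active = drop in luminescence signal, shown as inhibition above about 50% in the replicate tests, limit read from the data, passing the limit was not always enough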;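 note: agonist challenge used bursicon conditioned medium at about half maximal strength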
# KKLEB cytotox – CF airway cell cytotoxicity counter-screen; KKLEB CF airway cells viability, ATPlite luminescence, overnight; active compounds read low; cells stimulated with P. aeruginosa culture filtrate; activity change (cytotoxicity), % at 5 µM; 360,000 compounds, 0.36% hits; AID 602141;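 active = corrected activity change at or below -50% at 5 µM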
# EWS-Fli block – blocks EWS/Fli oncoprotein-driven transcription; A673 NR0B1-luciferase reporter, viability-normalised; inhibition, % at 12.6 µM; 350,000 compounds, 0.67% hits; AID 651661;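 active = mean inhibition of at least 50% after viability correction, with every replicate also passing that limit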;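 note: firefly luciferase signal divided by Alamar Blue viability fluorescence both relative to DMSO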
# Starred values were filed as active, the others as inactive; ? = inconclusive; . = no result given. This is a sample that favours compounds with a hit; in the whole collection about 2.6% have one here.
SMILES,TWEAK Fn14 block,TROY signal inh,CF NFkB block,LGR2 inh,KKLEB cytotox,EWS-Fli block
CCCCCn1c(N)c(-c2nc3ccccc3s2)c2c([N+](=O)[O-])nn(CC)c(=O)c21,83.0*,9.3,59.0*,-4.9,-58.5*,.
CC1=C(C)/C(=N\OS(=O)(=O)c2ccc(C)cc2)C=CC1=O,92.6*,-17.3,71.5*,-32.2,-36.4,.
CC1=CC2=NC(=O)/C(=C/c3cccn3Cc3ccccc3)C(=N)N2O1,2.4,12.4,-1.0,9.6,-2.2,5.1
Cc1ccc(S(=O)(=O)N(C)C[C@@H]2Oc3ccc(NC(=O)CCCN(C)C)cc3CC(=O)N([C@H](C)CO)C[C@@H]2C)cc1,.,.,.,-1.8,.,-2.8
CCOC(=O)C1CCCN(C(=O)c2ccc3nc(-c4cccc(OC)c4)oc3c2)C1 (stereo unspecified),46.4,68.2*,13.0,-56.9,-16.1,.
COc1ccc(NC(=O)c2ccc(F)cc2)cc1S(=O)(=O)Nc1cc(C)ccc1Br,59.9*,43.7,-8.4,25.2,-0.8,.
COc1cc(/C=C2/C(=O)c3cccc([N+](=O)[O-])c3C2=O)c(Br)cc1O,57.5*,28.4,40.7,-2.6,-25.8,-14.0
COC(=O)C1=C(C)N(Cc2ccccc2)C(=NCc2ccc(OC)cc2)N[C@H]1c1cccc(F)c1,-4.3,-4.0,31.9,8.8,-7.3,-7.7
O=C(CCCc1ccccc1)Nc1cccc(C(=O)O)c1,-3.9,-14.7,2.0,82.2*,2.2,?
N=c1oc2ccccc2cc1C(=O)Nc1cccc(F)c1,49.9,-11.4,5.2,-65.1,3.1,-44.7
Cc1cccc2cc3c(N)c(C(=O)Nc4ccc(N5CCOCC5)cc4)sc3nc12,57.7*,51.0*,-59.8,.,-31.4,.
COc1ccc(-c2sc(NC(=O)c3ccc(C)cc3)nc2-c2ccc([N+](=O)[O-])cc2)cc1,8.4,-10.6,-4.1,.,-19.8,.
c1ccc2c(c1)OCC(c1csc3ncnc(N4CCCCC4)c13)O2 (stereo unspecified),50.5*,33.0,45.5,.,-13.0,.
NC(=O)[C@H]1CC2(CC(c3cccc(NC(=O)COc4ccc(Cl)cc4)c3)=NO2)CN1C(=O)C(c1ccccc1)c1ccccc1 (stereo partly specified),56.8*,32.7,0.3,-1.7,2.1,10.0
COc1ccc2c3c(n(C)c2c1)[C@@H](CO)N(CC1CCCC1)CC31CCN(Cc2nccs2)CC1,.,.,.,7.0,.,4.8
C=CC[C@]1(C(=O)OC)COC(c2ccc(OCCCO)cc2)=N1,.,.,.,.,.,-13.7
O=C(C=P(c1ccccc1)(c1ccccc1)c1ccccc1)c1ccccc1-c1ccccc1C(=O)C=P(c1ccccc1)(c1ccccc1)c1ccccc1,47.2,30.7,91.1*,25.3,-78.7*,49.9
O=S(=O)(Cc1cc(Cl)nc(-c2ccccc2)n1)c1ccccc1,-25.2,-9.2,17.8,-1.3,9.4,.
C=CCOc1ccccc1CNc1ccccc1C,68.8*,17.9,-5.2,1.5,-1.4,-51.4
C/C(=N\Nc1cccc2cccnc12)c1ccccc1O,29.2,-6.6,-3.4,-46.4,-27.0,-10.8
Cc1ccc(S(=O)(=O)n2c(N)nc3ccccc32)cc1,11.3,7.8,25.5,.,-3.8,2.6
O=C(/C=C/c1ccccc1)C1C(=O)c2ccccc2C1=O,27.8,-30.4,-5.5,-1.0,-22.8,11.9
CC(C)c1ccc(/C=C/C(=O)NC(=S)Nc2ccc(CN3CCOCC3)cc2)cc1,99.9*,71.3*,12.3,6.5,-14.8,-0.7
Cc1cc(C)nc(/N=C(\N)Nc2ccc(OCc3ccccc3)cc2)n1,-9.5,20.7,-0.8,37.2,-12.3,33.1
O=C(CSc1ncccc1-c1nc2ccccc2[nH]1)NC1CC1,52.8*,55.3*,-2.3,.,2.1,.
SMILES,TWEAK Fn14 block,TROY signal inh,CF NFkB block,LGR2 inh,KKLEB cytotox,EWS-Fli block
COc1ccc(-c2cnc3c(c2)C(=O)N([C@@H](C)CO)C[C@H](C)[C@H](CN(C)C(=O)Cc2ccccn2)O3)cc1,.,.,.,13.8,.,-5.7
CCOc1ccc(C(=O)Nc2nc(C)c(C(=O)OC)s2)cc1,-19.8,-53.0,5.6,-55.2,-13.5,73.1*
CCN1CCN(c2ccc(NC(=O)c3ccc([N+](=O)[O-])o3)cc2Cl)CC1,23.7,-9.0,89.2*,-36.7,-43.5,32.9
C/C=C/c1cnc2c(c1)C(=O)N([C@H](C)CO)C[C@H](C)[C@@H](CN(C)C(=O)C1CCCCC1)O2,.,.,.,-8.5,.,1.4
C[C@@H]1CCCCO[C@H](CN(C)CC2CCCCC2)[C@H](C)CN([C@H](C)CO)C(=O)c2cc(NS(=O)(=O)c3ccc(Cl)cc3)ccc2O1,.,.,.,25.9,.,62.7*
CCCSc1nc(C)c(-c2csc(C(C#N)=C3CCCC3)n2)cc1C#N,64.3*,-9.6,-13.3,1.3,-0.1,.
COCCn1c(C)cc(C(=O)COC(=O)c2ccccc2Br)c1C,104.9*,92.3*,14.4,.,-35.6,-12.9
C#CC[N+](C)(C)CCCCCCCCCCCC,19.4,29.0,46.4,.,-43.1,-2.1
C[C@@H]1CN([C@H](C)CO)C(=O)c2cc(C#Cc3cccnc3)cnc2O[C@H]1CN(C)C(=O)CN(C)C,.,.,.,-3.3,.,-2.8
O=C(CNc1ccc2ccccc2c1)N/N=C/c1ccc(C(=O)O)cc1,53.2*,19.2,-0.9,-13.6,-13.6,8.4
COc1ccc(NC(=O)N(C)C[C@@H]2OCCCC[C@@H](C)Oc3ccc(N(C)C)cc3C(=O)N([C@H](C)CO)C[C@H]2C)cc1,.,.,.,3.9,.,0.6
Cc1nc(-c2coc3cc(O)c(C)cc3c2=O)cs1,65.3*,34.1,-13.0,.,0.4,.
COc1ccccc1NS(=O)(=O)c1ccc(N/N=C/c2c(C)nn(-c3ccccc3)c2N2CCCC2)c([N+](=O)[O-])c1,13.0,-0.1,23.7,14.9,-16.3,.
Cc1cc(Br)cn2c(Cc3ccsc3)c(-c3cccc(Cl)c3)nc12,14.3,19.3,12.0,15.3,-11.8,13.7
Cc1cc(C(=O)Nc2nc(C)c(C(=O)N(C)C)s2)ccc1[N+](=O)[O-],53.5*,61.8*,4.2,1.4,-14.0,0.1
Cn1c(=O)c2ncn(CC(=O)Nc3cccc(-c4nc5ccccc5s4)c3)c2n(C)c1=O,66.8*,36.2,-28.7,.,4.4,.
Cc1ccc(OC(F)F)c(NC(=O)Nc2cccc(C(F)(F)F)c2)c1,75.3*,40.3,17.4,30.1,-20.0,16.8
CCN(CC)CCn1c(NS(=O)(=O)c2ccc(C)cc2)nc2ccccc21,4.7,9.7,9.3,-3.7,-13.0,6.6
CCOC(=O)COc1ccc2c(C#N)c3ccccn3c2c1,12.3,-10.2,7.1,-6.9,-1.5,2.4
O=[N+]([O-])c1ccc(CSCc2ccc([N+](=O)[O-])cc2)cc1,2.9,2.0,-0.3,0.0,8.7,5.7
O=C(O)CCn1cc(/C=C/C(=O)c2ccc(Cl)cc2)c(-c2ccc(Br)cc2)n1,59.6*,17.7,-10.6,26.0,-22.0,19.6
CCc1ccc(/C=C2\SC(=S)N(CCCC(=O)N(CCO)c3ccccc3)C2=O)cc1,36.3,35.0,20.4,6.2,-17.4,54.2*

# Screens deposited in PubChem BioAssay by several laboratories.
